# Data as given in article PMC7862700, “An all-to-all approach to the identification of sequence-specific readers for epigenetic DNA modifications on cytosine”.
# Tests used:
# Test in all cases: DAPPL (digital affinity profiling via proximity ligation, sequencing); 10 mM Tris-HCl pH 7.5, 50 mM NaCl, 1 mM DTT, 4% glycerol, room temperature, 30 min; GST-TFs on glutathione beads, 16-mer random dsDNA library, 0.1% formaldehyde crosslink after washing; high values mean tight binding
# FLI1 = target: T1, FLI1 (Homo sapiens, UniProt Q01543 1-452); details: protein: recombinant; tags: N-terminal GST; dsDNA, one strand shown
# T1 sequence: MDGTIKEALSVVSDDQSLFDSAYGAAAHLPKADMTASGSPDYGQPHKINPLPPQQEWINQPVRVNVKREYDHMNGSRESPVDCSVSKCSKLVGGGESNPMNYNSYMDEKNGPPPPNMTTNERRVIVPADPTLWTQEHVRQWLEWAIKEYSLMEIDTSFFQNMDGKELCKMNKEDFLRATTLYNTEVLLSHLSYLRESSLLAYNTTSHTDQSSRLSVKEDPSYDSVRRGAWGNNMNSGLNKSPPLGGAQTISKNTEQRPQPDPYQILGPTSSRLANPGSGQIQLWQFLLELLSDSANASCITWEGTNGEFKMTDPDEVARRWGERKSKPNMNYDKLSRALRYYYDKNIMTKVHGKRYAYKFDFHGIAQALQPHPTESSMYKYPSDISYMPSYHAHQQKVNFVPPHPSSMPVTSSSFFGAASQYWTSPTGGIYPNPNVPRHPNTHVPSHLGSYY
# How it was run: (§1)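 In yeast, human transcription factors were expressed with a GST fusion, then pulled down on glutathione beads and given DNA barcodes. Pooled with a tag-only sample, they were exposed to 200 nmole of a 16-mer random double-stranded DNA library (Tris/NaCl/DTT/glycerol buffer, room temperature, 30 min), washed, crosslinked with 0.1% formaldehyde, proximity-ligated using BsaI/T4 ligase for 1 h at 37 °C, PCR-amplified and read on an Illumina NextSeq500. Each hexamer's frequency of reads for a factor, divided by the matching frequency for the tag-only sample, gives the binding signal.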
# ELK1 = target: T2, ELK1 (Homo sapiens, UniProt P19419 1-428); details: protein: recombinant; tags: N-terminal GST; dsDNA, one strand shown
# T2 sequence: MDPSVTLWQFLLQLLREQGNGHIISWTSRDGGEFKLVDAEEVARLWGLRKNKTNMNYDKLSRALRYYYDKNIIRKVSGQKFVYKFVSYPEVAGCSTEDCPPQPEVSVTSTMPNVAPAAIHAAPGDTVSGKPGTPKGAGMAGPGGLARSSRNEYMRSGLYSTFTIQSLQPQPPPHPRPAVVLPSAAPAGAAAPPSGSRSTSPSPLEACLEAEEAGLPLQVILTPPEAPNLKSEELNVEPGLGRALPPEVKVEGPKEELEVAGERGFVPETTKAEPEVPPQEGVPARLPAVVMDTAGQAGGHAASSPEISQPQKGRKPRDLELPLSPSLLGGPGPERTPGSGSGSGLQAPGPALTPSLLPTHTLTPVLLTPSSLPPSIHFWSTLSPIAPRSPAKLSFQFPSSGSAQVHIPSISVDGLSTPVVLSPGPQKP
# How it was run: as §1
# GABPA = target: T3, GABPA (Homo sapiens, UniProt Q06546 1-454); details: protein: recombinant; tags: N-terminal GST; dsDNA, one strand shown
# T3 sequence: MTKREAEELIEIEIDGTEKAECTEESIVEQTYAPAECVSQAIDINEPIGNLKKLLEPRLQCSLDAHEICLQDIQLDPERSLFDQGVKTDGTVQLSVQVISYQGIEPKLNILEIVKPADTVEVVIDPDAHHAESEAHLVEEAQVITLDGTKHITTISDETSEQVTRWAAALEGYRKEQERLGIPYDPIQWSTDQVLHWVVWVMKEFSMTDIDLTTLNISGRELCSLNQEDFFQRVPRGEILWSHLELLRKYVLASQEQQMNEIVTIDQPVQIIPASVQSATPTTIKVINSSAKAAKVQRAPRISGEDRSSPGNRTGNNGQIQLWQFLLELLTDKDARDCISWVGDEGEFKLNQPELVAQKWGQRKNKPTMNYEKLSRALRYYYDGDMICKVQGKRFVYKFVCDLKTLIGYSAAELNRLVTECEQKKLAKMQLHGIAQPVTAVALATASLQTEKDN
# How it was run: as §1
# ERG = target: T4, ERG (Homo sapiens, UniProt P11308 1-479); details: protein: recombinant; tags: N-terminal GST; dsDNA, one strand shown
# T4 sequence: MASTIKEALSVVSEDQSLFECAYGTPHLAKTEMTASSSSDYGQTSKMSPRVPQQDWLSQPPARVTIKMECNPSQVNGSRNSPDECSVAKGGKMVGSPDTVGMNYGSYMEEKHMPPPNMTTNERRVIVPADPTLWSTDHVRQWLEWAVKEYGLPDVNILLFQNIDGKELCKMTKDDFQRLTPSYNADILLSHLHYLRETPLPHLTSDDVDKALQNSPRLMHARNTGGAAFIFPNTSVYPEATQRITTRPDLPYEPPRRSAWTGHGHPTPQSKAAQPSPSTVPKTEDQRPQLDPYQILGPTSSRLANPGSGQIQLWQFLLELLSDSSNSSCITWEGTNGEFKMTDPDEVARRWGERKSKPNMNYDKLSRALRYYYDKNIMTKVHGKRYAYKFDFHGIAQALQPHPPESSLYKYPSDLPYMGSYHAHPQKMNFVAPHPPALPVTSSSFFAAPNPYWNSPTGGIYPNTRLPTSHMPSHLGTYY
# How it was run: as §1
# ELF1 = ELF1 (Homo sapiens, UniProt P32519 1-619); details: protein: recombinant; tags: N-terminal GST; dsDNA, one strand shown
# How it was run: as §1
# EHF = target: T5, EHF (Homo sapiens, UniProt Q9NZC4 1-300); details: protein: recombinant; tags: N-terminal GST; dsDNA, one strand shown
# T5 sequence: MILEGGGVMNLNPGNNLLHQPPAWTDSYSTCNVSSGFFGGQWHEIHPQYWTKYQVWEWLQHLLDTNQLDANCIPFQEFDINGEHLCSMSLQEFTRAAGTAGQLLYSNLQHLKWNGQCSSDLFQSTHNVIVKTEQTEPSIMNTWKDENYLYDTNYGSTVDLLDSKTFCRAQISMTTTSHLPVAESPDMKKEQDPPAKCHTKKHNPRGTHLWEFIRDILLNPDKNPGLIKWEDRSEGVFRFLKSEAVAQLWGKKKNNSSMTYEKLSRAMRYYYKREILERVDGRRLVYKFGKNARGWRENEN
# How it was run: as §1
# SPI1 = SPI1 (Homo sapiens, UniProt P17947 1-270); details: protein: recombinant; tags: N-terminal GST; dsDNA, one strand shown
# How it was run: as §1
# SPIB = SPIB (Homo sapiens, UniProt Q01892 1-262); details: protein: recombinant; tags: N-terminal GST; dsDNA, one strand shown
# How it was run: as §1
# ELK3 = target: T6, ELK3 (Homo sapiens, UniProt P41970 1-407); details: protein: recombinant; tags: N-terminal GST; dsDNA, one strand shown
# T6 sequence: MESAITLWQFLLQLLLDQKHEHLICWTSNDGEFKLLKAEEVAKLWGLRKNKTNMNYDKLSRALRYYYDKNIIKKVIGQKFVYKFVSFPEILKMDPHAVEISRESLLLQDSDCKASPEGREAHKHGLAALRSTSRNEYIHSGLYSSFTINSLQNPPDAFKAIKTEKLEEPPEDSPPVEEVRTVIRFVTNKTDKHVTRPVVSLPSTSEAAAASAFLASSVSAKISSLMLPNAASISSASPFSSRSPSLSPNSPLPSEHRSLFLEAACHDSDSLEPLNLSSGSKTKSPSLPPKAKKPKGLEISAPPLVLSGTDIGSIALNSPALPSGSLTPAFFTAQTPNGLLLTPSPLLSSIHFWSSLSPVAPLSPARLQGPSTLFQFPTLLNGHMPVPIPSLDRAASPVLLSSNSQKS
# How it was run: as §1
# FEV = target: T7, FEV (Homo sapiens, UniProt Q99581 1-238); details: protein: recombinant; tags: N-terminal GST; dsDNA, one strand shown
# T7 sequence: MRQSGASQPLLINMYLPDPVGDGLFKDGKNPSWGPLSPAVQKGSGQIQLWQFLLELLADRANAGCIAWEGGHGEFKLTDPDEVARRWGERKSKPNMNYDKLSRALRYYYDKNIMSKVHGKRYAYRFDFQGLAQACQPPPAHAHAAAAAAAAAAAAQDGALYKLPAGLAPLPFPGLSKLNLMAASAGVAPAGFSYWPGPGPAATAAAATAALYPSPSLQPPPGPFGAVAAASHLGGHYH
# How it was run: as §1
# ETV5 = ETV5 (Homo sapiens, UniProt P41161 1-510); details: protein: recombinant; tags: N-terminal GST; dsDNA, one strand shown
# How it was run: as §1
# HSF1 = HSF1 (Homo sapiens, UniProt Q00613 1-529); details: protein: recombinant; tags: N-terminal GST; chain copies: 3; dsDNA, one strand shown
# How it was run: as §1
# SPIC = target: T8, SPIC (Homo sapiens, UniProt Q8N5J4 1-248); details: protein: recombinant; tags: N-terminal GST; dsDNA, one strand shown
# T8 sequence: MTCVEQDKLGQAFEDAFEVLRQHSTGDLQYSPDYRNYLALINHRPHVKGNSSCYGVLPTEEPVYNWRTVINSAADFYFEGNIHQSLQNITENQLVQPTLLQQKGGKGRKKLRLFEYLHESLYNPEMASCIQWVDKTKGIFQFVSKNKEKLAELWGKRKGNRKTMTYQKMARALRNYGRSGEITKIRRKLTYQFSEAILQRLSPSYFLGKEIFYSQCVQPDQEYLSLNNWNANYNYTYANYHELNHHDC
# How it was run: as §1
# ELF4 = ELF4 (Homo sapiens, UniProt Q99607 1-663); details: protein: recombinant; tags: N-terminal GST; dsDNA, one strand shown
# How it was run: as §1
# ELK4 = target: T9, ELK4 (Homo sapiens, UniProt P28324-2 1-405); details: protein: recombinant; tags: N-terminal GST; dsDNA, one strand shown
# T9 sequence: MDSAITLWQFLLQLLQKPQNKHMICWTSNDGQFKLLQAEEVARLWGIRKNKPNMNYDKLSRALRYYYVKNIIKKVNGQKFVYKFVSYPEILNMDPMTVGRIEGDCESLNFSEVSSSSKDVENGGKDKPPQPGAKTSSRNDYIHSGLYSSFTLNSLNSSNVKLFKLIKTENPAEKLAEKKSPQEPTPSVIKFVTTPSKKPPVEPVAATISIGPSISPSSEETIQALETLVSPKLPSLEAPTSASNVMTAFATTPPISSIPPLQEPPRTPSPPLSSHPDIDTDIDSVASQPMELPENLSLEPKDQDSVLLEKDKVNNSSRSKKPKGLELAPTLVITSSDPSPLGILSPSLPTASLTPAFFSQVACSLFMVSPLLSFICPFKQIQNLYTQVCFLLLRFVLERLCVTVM
# How it was run: as §1
# ETV2 = target: T10, ETV2 (Homo sapiens, UniProt O00321 1-342); details: protein: recombinant; tags: N-terminal GST; dsDNA, one strand shown
# T10 sequence: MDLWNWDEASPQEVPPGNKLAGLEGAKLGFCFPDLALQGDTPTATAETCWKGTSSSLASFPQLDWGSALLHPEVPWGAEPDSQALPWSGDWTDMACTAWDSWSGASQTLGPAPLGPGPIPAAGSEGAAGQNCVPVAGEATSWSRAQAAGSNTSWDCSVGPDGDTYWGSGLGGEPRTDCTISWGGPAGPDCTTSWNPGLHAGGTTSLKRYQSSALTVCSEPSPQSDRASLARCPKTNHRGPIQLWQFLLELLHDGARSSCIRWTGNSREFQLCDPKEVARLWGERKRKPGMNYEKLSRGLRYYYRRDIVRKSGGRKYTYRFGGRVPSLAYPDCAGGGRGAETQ
# How it was run: as §1
# ELF3 = target: T11, ELF3 (Homo sapiens, UniProt P78545 1-371); details: protein: recombinant; tags: N-terminal GST; dsDNA, one strand shown
# T11 sequence: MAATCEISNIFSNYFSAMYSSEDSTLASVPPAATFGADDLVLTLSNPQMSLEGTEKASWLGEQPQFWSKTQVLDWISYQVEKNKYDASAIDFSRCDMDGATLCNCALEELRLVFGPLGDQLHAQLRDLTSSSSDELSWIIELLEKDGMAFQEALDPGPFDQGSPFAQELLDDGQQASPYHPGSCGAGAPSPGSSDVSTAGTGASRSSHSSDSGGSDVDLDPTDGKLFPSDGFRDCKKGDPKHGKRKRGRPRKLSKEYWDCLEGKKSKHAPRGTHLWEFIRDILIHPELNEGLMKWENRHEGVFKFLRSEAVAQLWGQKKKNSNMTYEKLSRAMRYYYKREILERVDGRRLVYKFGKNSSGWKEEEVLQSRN
# How it was run: as §1
# CRX = CRX (Homo sapiens, UniProt O43186 1-299); details: protein: recombinant; tags: N-terminal GST; dsDNA, one strand shown
# How it was run: as §1
# ETV1 = ETV1 (Homo sapiens, UniProt P50549 1-477); details: protein: recombinant; tags: N-terminal GST; dsDNA, one strand shown
# How it was run: as §1
# Sequence of ETV1 (P50549 whole entry): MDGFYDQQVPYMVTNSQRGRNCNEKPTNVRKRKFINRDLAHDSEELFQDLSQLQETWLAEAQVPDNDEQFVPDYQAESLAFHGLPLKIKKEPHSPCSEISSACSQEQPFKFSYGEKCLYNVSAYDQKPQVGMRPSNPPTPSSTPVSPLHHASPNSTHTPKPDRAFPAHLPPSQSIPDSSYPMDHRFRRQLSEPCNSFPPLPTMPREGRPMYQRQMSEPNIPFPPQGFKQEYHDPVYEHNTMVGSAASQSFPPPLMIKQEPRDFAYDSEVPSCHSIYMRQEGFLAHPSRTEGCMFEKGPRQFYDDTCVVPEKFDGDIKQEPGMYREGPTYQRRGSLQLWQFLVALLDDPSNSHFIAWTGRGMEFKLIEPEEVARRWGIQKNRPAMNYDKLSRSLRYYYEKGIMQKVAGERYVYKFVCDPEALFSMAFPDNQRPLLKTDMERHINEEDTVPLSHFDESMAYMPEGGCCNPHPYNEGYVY
# Sequence of HSF1 (Q00613 whole entry): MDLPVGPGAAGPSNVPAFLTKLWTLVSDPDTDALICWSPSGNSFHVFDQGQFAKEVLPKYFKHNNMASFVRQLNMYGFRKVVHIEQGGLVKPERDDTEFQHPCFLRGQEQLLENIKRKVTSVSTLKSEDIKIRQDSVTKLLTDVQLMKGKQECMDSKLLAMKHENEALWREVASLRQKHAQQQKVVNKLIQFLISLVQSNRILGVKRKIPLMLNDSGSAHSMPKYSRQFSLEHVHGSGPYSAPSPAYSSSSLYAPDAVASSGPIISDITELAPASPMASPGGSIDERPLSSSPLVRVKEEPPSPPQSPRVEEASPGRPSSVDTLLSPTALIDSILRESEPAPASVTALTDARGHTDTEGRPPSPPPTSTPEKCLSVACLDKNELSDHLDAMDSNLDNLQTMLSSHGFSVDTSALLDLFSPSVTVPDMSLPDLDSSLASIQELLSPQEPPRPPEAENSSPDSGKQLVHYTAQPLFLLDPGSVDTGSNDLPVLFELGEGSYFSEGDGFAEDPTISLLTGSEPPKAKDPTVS
# Sequence of ETV5 (P41161 whole entry): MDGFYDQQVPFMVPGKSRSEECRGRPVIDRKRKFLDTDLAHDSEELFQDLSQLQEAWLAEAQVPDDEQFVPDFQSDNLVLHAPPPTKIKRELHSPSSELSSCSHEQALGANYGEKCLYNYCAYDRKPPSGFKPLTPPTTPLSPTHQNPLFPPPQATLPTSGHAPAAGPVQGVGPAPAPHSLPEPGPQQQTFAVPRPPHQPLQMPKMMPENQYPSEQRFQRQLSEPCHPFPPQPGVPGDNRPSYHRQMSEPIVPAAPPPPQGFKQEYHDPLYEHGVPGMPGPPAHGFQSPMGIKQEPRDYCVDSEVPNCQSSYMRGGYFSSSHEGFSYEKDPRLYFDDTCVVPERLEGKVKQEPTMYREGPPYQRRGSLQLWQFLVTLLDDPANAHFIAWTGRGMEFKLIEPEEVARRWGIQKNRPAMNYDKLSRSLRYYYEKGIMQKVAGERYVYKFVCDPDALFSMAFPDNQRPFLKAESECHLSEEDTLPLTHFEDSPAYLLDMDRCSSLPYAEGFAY
# Sequence of CRX (O43186 whole entry): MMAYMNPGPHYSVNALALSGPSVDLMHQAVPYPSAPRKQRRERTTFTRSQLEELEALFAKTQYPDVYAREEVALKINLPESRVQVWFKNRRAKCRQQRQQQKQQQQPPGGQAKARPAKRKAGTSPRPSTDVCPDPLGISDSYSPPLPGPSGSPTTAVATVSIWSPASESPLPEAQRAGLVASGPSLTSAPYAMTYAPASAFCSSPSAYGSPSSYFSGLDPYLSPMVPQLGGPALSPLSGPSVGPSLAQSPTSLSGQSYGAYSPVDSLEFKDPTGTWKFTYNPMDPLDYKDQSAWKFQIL
# Sequence of ELF4 (Q99607 whole entry): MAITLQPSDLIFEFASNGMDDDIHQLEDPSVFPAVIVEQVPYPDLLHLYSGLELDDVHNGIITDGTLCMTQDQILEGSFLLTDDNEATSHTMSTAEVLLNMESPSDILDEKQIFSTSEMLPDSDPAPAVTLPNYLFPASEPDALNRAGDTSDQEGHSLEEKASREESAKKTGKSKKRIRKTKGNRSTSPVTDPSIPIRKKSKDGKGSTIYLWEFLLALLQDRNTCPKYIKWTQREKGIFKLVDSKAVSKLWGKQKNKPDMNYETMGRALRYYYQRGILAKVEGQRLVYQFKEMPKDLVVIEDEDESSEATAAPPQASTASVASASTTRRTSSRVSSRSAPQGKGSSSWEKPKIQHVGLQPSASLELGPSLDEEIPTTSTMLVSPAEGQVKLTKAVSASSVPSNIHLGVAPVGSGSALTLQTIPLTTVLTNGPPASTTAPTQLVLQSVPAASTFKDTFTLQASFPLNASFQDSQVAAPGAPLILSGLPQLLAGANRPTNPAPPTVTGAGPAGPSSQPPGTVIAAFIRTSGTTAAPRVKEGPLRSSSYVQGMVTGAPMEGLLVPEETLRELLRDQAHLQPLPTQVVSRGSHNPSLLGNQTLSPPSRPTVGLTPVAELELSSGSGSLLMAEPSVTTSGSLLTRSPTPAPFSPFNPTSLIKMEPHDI
# Sequence of SPIB (Q01892 whole entry): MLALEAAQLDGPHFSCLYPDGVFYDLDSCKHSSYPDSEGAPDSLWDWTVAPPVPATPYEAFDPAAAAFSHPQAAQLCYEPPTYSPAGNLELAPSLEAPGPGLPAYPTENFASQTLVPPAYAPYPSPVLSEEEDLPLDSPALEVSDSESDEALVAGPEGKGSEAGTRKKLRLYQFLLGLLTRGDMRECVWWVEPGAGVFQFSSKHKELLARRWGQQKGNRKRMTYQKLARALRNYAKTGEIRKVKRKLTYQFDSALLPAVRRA
# Sequence of ELF1 (P32519 whole entry): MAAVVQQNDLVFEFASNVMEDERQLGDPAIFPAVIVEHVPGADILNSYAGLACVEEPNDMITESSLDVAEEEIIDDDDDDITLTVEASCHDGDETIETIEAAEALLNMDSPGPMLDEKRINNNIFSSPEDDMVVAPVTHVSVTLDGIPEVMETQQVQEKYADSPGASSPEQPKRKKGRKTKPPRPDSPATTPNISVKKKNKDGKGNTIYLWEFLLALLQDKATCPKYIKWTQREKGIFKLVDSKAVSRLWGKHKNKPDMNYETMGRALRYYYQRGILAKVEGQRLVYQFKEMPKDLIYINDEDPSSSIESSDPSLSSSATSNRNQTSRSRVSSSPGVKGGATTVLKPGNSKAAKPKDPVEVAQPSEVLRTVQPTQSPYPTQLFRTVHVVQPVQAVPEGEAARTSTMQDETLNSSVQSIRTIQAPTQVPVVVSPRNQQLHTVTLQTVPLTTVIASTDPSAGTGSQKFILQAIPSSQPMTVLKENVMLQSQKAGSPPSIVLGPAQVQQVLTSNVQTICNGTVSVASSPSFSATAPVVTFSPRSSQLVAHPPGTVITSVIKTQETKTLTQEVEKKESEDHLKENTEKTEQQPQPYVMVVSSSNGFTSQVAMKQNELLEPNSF
sequence,measurement,setting,value
TTATTT,binding signal,FLI1,"1.4 fold enrichment (6-mer frequency, TF over GST control)"
same,binding signal,ELK1,"1.42 fold enrichment (6-mer frequency, TF over GST control)"
same,binding signal,GABPA,"1.33 fold enrichment (6-mer frequency, TF over GST control)"
same,binding signal,ERG,"1.44 fold enrichment (6-mer frequency, TF over GST control)"
same,binding signal,ELF1,"1.3 fold enrichment (6-mer frequency, TF over GST control)"
same,binding signal,EHF,"1.35 fold enrichment (6-mer frequency, TF over GST control)"
same,binding signal,SPI1,"1.44 fold enrichment (6-mer frequency, TF over GST control)"
same,binding signal,SPIB,"1.37 fold enrichment (6-mer frequency, TF over GST control)"
same,binding signal,ELK3,"1.33 fold enrichment (6-mer frequency, TF over GST control)"
same,binding signal,FEV,"1.41 fold enrichment (6-mer frequency, TF over GST control)"
same,binding signal,ETV5,"1.47 fold enrichment (6-mer frequency, TF over GST control)"
same,binding signal,HSF1,"1.64 fold enrichment (6-mer frequency, TF over GST control)"
same,binding signal,SPIC,"1.48 fold enrichment (6-mer frequency, TF over GST control)"
same,binding signal,ELF4,"1.32 fold enrichment (6-mer frequency, TF over GST control)"
same,binding signal,ELK4,"1.43 fold enrichment (6-mer frequency, TF over GST control)"
same,binding signal,ETV2,"1.26 fold enrichment (6-mer frequency, TF over GST control)"
same,binding signal,ELF3,"1.55 fold enrichment (6-mer frequency, TF over GST control)"
same,binding signal,CRX,"2.43 fold enrichment (6-mer frequency, TF over GST control)"
same,binding signal,ETV1,"1.52 fold enrichment (6-mer frequency, TF over GST control)"
